# PubChem BioAssay (NCATS)
# Records with an inconclusive call do not appear. Active and inactive are the calls of the source. Unless noted, calls come from the whole dose curve; as a rule, active = well fitted curve in the direction sought with a large enough effect; inconclusive = small, poorly fitted or top-dose-only effect, or another doubt; inactive = no such curve, though single readings can be large; an effect the other way counts as inactive or inconclusive.
# Legend:
# [1] = P-glycoprotein substrates identified in KB-8-5-11 adenocarcinoma cell line, qHTS therapeutic library screen (AID 1346987); note: nearly all actives have a fitted effect of over 65% in size; note: potency is the fitted concentration of half-maximal effect; for activity change, negative = cytotoxicity: % is set by controls: 0 for no effect and ±100 for the full control effect
# Outline: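 In this qHTS, P-gp-rich KB-8-5-11 cells received library compounds across a concentration range. Viability was quantified by luminescence after 72 h at 37 degree C.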
# [2] = target: Catechol O-methyltransferase (Homo sapiens) (UniProt P21964); assay: Confirmatory Screen for Target Class Profiling of Small Molecule Inhibitors of Methyltransferases (AID 1745852); conditions: MTase-Glo luminescence, SAH detection, recombinant enzyme; measured here: COMT max response; stronger effect = lower value; for activity change, negative = inhibition: % is set by controls: 0 for no effect and ±100 for the full control effect
# [3] = target: Guanidinoacetate N-methyltransferase (Homo sapiens) (UniProt Q14353); assay: as above; conditions: activity change, negative = inhibition: at 57.3 µM (top of the series) unless noted
# [4] = target: Nicotinamide N-methyltransferase (Homo sapiens) (UniProt P40261); assay: as above; conditions: MTase-Glo luminescence, SAH detection, recombinant enzyme; measured here: NNMT max response; stronger effect = lower value
# [5] = target: Phenylethanolamine N-methyltransferase (Homo sapiens) (UniProt P11086); assay: as above; conditions: MTase-Glo luminescence, SAH detection, recombinant enzyme; measured here: PNMT max response; stronger effect = lower value
# [6] = Primary fluorescence-based thiol-reactive (MSTI) qHTS assay for identification of artifact compounds. (AID 1845221); note: nearly all actives have a fitted effect of over 65% in size; note: potency is the fitted concentration of half-maximal effect
# Outline: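 A multi-concentration qHTS design tested compounds against 4 uM MSTI, pH 7.4 phosphate-buffered saline. Plates were protected from light for 1 h at room temperature before imaging fluorescence.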
# [7] = Primary redox qHTS assay for identification of artifact compounds. (AID 1845223);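 note: 0% = DMSO and 100% = reference compound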
# Outline: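 Redox-cycling detection via DTT (250 uM final) oxidation coupled to Amplex Red (25 uM)/HRP (250 mU/mL) in HBSS. 15 min preincubation plus 30 min after DTT, room temperature. Ex/Em 525/598 nm; 4-parameter Hill fit against DMSO and 10 uM DA3003.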
# HACAT = assay: qHTS assay to identify novel small-molecules to repurpose for Merkel cell carcinoma treatment (AID 1296009); conditions: MCC and control cell lines, CellTiter-Glo viability, 72 h; at 44.8 µM (top of the series) unless noted; note: nearly all actives have a fitted effect of over 60% in size
# Outline: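 Cell viability measured by CellTiter-Glo following 72 hr compound treatment at 37 degree celsius, with NPC and MIPE libraries tested in 8- and 11-point concentration series.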
# CAOV3 = assay: Primary qHTS to identify gynecologic anti-cancer compounds using libraries of approved drugs and bioactive compounds (AID 1345084); conditions: Gynecologic cancer cell panel viability, ATPlite luminescence, 48 h; series mostly up to 57.5 µM; note: nearly all actives have a fitted effect of over 55% in size; note: potency is the fitted concentration of half-maximal effect; for activity change, negative = cytotoxicity: % is set by controls: 0 for no effect and ±100 for the full control effect
# Outline: (§1)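 ATP-based viability (ATPlite), 1,000 cells/well, 16 h pre-incubation, 48 h compound at 37 C, 5% CO2, 15 min RT before read.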
# SKOV3 = assay: as above; conditions: Gynecologic cancer cell panel viability, ATPlite luminescence, 48 h; series mostly up to 57.5 µM
# Outline: as §1
# [8] = qHTS to identify inhibitors of the type 1 interferon - major histocompatibility complex class I in skeletal muscle: primary screen against the NCATS Mechanism Interrogation Plate v5.0 (MIPE) Libary (AID 1347411); note: nearly all actives have a fitted effect of over 65% in size; note: potency is the fitted concentration of half-maximal effect;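 for activity change, negative = inhibition: plate controls were vehicle for no effect and reference inhibitor for full effect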
# Outline: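 HLA-B HiBit myoblasts, dexamethasone-free medium + 4 ng/ml IFN-b, 24 h compound, 11-pt 1:3 from 46 uM final. Readout: Nano-Glo HiBiT lytic luminescence after 10 min lysis, RT.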
# NIH3T3 = assay: Cytotoxic Profiling of Annotated Libraries Using Quantitative High-Throughput Screening (AID 1296008); conditions: Five cell lines viability, CellTiter-Glo ATP luminescence, 48-72 h; max response: stronger effect = lower value; note: nearly all actives have a fitted effect of over 60% in size; note: potency is the fitted concentration of half-maximal effect
# Outline: (§2)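 Cytotoxicity was measured as CellTiter-Glo ATP luminescence, read after 10 min at room temperature. Compound treatment of the cells lasted 48 or 72 hr at 37 degrees Celsius in a qHTS format.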
# [9] = target: Cytochrome P450 2D6 (Homo sapiens) (UniProt P10635); assay: Cytochrome P450 family 2 subfamily D member 6 (CYP2D6) small molecule antagonists: luciferase biochemical (cell-free) qHTS assay (AID 1645840; active = well fitted curve in the direction sought with a large enough effect in the repeat runs; an effect the other way counts as inactive or inconclusive; note: nearly all actives have a fitted effect of over 55% in size; note: potency is the fitted concentration of half-maximal effect)
# Outline: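 P450-Glo CYP2D6 system: proluciferin substrate converted by enzyme to luciferin, read by luminescence proportional to activity. Enzyme-substrate mix with compound 10 min at room temperature, then NADPH regeneration 1 h before detection reagent.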
# [10] = target: Cytochrome P450 2C9 (Homo sapiens) (UniProt P11712); assay: Cytochrome P450 family 2 subfamily C member 9 (CYP2C9) small molecule antagonists: luciferase biochemical (cell-free) qHTS assay (AID 1645842; active = well fitted curve in the direction sought with a large enough effect in the repeat runs; an effect the other way counts as inactive or inconclusive; note: nearly all actives have a fitted effect of over 55% in size; note: potency is the fitted concentration of half-maximal effect)
# Outline: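 P450-Glo CYP2C9 system: proluciferin substrate with enzyme in mix containing 0.4% BSA, 10 min at room temperature, then NADPH regeneration solution added and incubated 1 h at 37C. Detection reagent stopped reaction; luminescence read after 20 min as RLU.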
# PA-1 = assay: Primary qHTS to identify gynecologic anti-cancer compounds using libraries of approved drugs and bioactive compounds (AID 1345084); conditions: Gynecologic cancer cell panel viability, ATPlite luminescence, 48 h; series mostly up to 57.5 µM; note: nearly all actives have a fitted effect of over 55% in size; note: potency is the fitted concentration of half-maximal effect; for activity change, negative = cytotoxicity: % is set by controls: 0 for no effect and ±100 for the full control effect
# Outline: as §1
# CRL-7250 = normal cell line; assay: Cytotoxic Profiling of Annotated Libraries Using Quantitative High-Throughput Screening (AID 1296008); conditions: Five cell lines viability, CellTiter-Glo ATP luminescence, 48-72 h; max response: stronger effect = lower value; note: nearly all actives have a fitted effect of over 60% in size; note: potency is the fitted concentration of half-maximal effect
# Outline: as §2
# [11] = qHTS assay to identify inhibitors of the type 1 interferon - major histocompatibility complex class I in skeletal muscle: Counter screen cell viability and HiBit confirmation (AID 1347412); conditions: iHSKM muscle cells + IFN-b, HiBiT or CellTiter-Glo, 24 h; for activity change, negative = inhibition: at 45.9 µM (top of the series); note: potency is the fitted concentration of half-maximal effect; for all read-outs here: nearly all actives have a fitted effect of over 60% in size
# Outline: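 Human myoblast knock-in line, 4.0 ng/ml IFN-beta stimulation, 24 h compound treatment. Endpoints: HiBiT lytic luminescence (HLA-B level) and CellTiter Glo (ATP). Dosing 12 concentrations, 3-fold steps, 46 uM highest final.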
# [12] = system: Zika virus NS2B-NS3 protease (linked construct); assay: Confirmatory screen NINDS AMC qHTS for Zika virus inhibitors (AID 1347152); note: potency is the fitted concentration of half-maximal effect; nearly all actives have a fitted effect of over 70% in size
# Outline: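 Concentration-response confirmation used the NINDS linked protease (NS2B hydrophilic domain joined to NS3 protease domain), 1 nM, with a 15-min compound preincubation. Substrate, Nle-KRR-AMC at 10 microM, was read by UV fluorescence before and after 15 min.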
# [13] = Confirmatory screen GU Rhodamine qHTS for Zika virus inhibitors qHTS (AID 1347157); note: potency is the fitted concentration of half-maximal effect; nearly all actives have a fitted effect of over 70% in size
# Outline: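 Percent inhibition came from the 15-min rise in Rhodamine110 fluorescence (1.5 microM substrate, ~15% conversion), normalized to no-inhibitor and no-enzyme wells and Hill-fitted. Unlinked protease, 25 nM, pH 8.0 Tris buffer; compounds up to 114 microM, 15-min preincubation.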
# [14] = Tertiary RLuc qRT-PCR qHTS assay for Zika virus inhibitors (AID 1347169)
# Outline: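 Inhibition of ZIKV-RLuc replication in Vero cells, read as Renilla luminescence 1-1.5 hrs after live-cell substrate addition, following 48-72 hrs infection at MOI 1-2 in presence of compound.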
# Sequence of Phenylethanolamine N-methyltransferase (Homo sapiens) (P11086 whole entry, looked up): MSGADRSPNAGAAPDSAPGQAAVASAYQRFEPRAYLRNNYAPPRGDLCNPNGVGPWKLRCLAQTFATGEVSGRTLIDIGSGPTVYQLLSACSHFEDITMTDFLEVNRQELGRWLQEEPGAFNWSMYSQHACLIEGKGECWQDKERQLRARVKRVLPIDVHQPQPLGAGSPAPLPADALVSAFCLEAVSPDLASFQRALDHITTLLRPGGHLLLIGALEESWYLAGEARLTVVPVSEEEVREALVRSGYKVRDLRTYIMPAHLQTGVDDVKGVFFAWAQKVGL
# Sequence of Cytochrome P450 2D6 (Homo sapiens) (P10635 whole entry, looked up): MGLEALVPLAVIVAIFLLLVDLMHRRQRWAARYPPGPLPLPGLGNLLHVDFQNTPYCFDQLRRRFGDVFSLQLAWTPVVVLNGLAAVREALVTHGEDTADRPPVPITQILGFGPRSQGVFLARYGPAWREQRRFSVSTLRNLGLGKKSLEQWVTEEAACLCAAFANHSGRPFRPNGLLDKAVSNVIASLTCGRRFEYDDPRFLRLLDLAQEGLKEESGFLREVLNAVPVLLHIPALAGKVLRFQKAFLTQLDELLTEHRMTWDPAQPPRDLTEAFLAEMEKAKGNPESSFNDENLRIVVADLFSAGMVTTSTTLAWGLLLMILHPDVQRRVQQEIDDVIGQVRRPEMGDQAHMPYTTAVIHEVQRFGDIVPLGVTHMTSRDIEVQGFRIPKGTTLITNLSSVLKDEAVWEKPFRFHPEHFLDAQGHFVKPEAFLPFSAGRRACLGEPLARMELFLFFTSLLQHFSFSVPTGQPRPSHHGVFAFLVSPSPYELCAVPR
# Sequence of Cytochrome P450 2C9 (Homo sapiens) (P11712 whole entry, looked up): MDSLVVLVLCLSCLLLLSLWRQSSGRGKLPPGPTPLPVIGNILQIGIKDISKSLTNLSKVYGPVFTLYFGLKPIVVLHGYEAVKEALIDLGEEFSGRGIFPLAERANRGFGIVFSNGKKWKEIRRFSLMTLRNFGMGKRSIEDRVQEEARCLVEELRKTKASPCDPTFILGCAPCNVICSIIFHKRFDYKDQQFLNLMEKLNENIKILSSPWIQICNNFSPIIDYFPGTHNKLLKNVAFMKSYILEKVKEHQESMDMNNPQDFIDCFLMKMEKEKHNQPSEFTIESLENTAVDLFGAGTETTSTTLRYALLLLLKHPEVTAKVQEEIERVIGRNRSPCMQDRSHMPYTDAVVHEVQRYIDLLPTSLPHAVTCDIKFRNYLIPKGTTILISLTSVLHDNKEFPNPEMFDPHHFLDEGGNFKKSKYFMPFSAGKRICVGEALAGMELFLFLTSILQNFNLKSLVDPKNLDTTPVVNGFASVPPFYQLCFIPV
# Sequence of Nicotinamide N-methyltransferase (Homo sapiens) (P40261 whole entry, looked up): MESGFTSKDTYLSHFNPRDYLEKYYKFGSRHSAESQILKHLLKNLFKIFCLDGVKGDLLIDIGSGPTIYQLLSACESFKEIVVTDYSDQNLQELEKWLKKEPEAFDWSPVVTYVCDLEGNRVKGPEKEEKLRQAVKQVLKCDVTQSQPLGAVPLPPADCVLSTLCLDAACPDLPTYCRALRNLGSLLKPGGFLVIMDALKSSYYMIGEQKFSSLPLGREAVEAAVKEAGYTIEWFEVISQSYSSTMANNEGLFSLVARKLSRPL
# Sequence of Catechol O-methyltransferase (Homo sapiens) (P21964 whole entry, looked up): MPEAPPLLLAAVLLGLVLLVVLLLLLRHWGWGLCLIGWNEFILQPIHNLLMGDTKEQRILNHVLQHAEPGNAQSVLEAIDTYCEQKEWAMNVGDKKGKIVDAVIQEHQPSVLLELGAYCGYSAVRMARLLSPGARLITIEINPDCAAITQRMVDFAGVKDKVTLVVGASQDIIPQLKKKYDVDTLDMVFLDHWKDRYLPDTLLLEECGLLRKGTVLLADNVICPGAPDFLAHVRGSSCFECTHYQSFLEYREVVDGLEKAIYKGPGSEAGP
compound,measurement,setting,value
COc1cc(O)c(C(=O)CCc2ccc(O)cc2)c(O[C@@H]2O[C@H](CO)[C@@H](O)[C@H](O)[C@H]2O)c1,Potency,[1],inactive
same,activity,[2],-69.8%
same,"activity change, negative = inhibition",[3],-2.33% [at 29.8 µM]
same,activity,[4],0.372%
same,activity,[5],0.533%
same,Potency,[6],9.22 µM (active)
same,Potency,[7],inactive
same,outcome,HACAT,inactive [at 17.4 µM]
same,Potency,CAOV3,inactive
C=C(C)C(=O)OC1[C@@H]2C(=C)C(=O)O[C@@H]2C[C@@H](C)[C@@H]2C=CC(=O)[C@@]12C (stereo partly specified),Potency,[6],inactive
same,Potency,[7],inactive
same,outcome,HACAT,inactive
same,Potency,CAOV3,inactive
same,Potency,SKOV3,inactive
O=C(NNc1ccccc1)c1ccncc1,Potency,[1],inactive
same,Potency,[8],inactive
same,Potency,[6],inactive
same,Potency,[7],inactive
same,Potency,CAOV3,inactive
COc1cc([C@@H](CC(=O)O)c2ccc(C)c(CN3C[C@@H](C)Oc4ccccc4S3(=O)=O)c2)cc2nnn(C)c12,Potency,[8],inactive
same,max response,NIH3T3,3.5% (inactive)
Cc1ccc(C(=O)N2CCN(c3ccc([N+](=O)[O-])cc3)CC2)cc1Cl,Potency,[9],inactive
same,Potency,[10],16.9 µM (active)
same,Potency,[6],inactive
same,Potency,[7],inactive
same,Potency,CAOV3,inactive
same,Potency,PA-1,inactive
same,Potency,SKOV3,inactive
CN(CCCNC(=O)c1ccc2nc3c(c(Cl)c2c1)CCCC3)Cc1ccccc1,Potency,[9],1.34 µM (active)
same,Potency,[10],15.1 µM (active)
same,Potency,[6],inactive
same,Potency,[7],inactive
same,Potency,PA-1,inactive
same,Potency,SKOV3,inactive
COc1ccc(C(=O)N(CCC(C)C)Cc2nc(C)c(C)n2Cc2ccccc2C)c(OC)c1,Potency,[9],0.952 µM (active)
same,Potency,[10],21.3 µM (active)
same,activity,[2],-8.43%
same,"activity change, negative = inhibition",[3],-6.57%
same,activity,[4],-68.8%
same,activity,[5],-7.99%
same,Potency,[7],inactive
same,max response,CRL-7250,-0.877% (inactive)
same,Potency,PA-1,inactive
same,Potency,SKOV3,inactive
CCC(C)n1cc(C)c2c(C(=O)NCc3c(C)cc(C)[nH]c3=O)cc(-c3ccc(N4CCNCC4)nc3)cc21 (stereo unspecified),Potency,[10],2.13 µM (active)
same,Potency,[7],inactive
same,outcome,HACAT,inactive
same,Potency,PA-1,inactive
same,Potency,SKOV3,inactive
CN1CCN(C(=O)c2ccc(Nc3nccc(-c4cccs4)n3)cc2Cl)CC1,Potency,[1],18.4 µM (active)
same,Potency,[9],21.3 µM (active)
same,Potency,[10],0.674 µM (active)
same,activity,[2],-2.55%
same,"activity change, negative = inhibition",[3],0%
same,activity,[4],-31.1%
same,activity,[5],-3.47%
same,Potency,[7],inactive
same,Potency,PA-1,inactive
same,Potency,SKOV3,inactive
COc1ccccc1-c1cc(Nc2cccc(CS(N)(=O)=O)c2)ncn1,Potency,[1],inactive
same,Potency,[9],inactive
same,Potency,[10],9.52 µM (active)
same,Potency,[7],inactive
same,Potency,CRL-7250,16.4 µM (active)
same,Potency,PA-1,22.4 µM (active)
OCC(Cc1ccccc1)Nc1nc(Oc2ccc3c(c2)CCC3)nc2c1ncn2Cc1ccc(-c2ccccc2)cc1 (stereo unspecified),Potency,[7],inactive
same,Potency,SKOV3,inactive
CCOC(=O)c1cnn(-c2ccc(NC(=O)C(Cl)=C(Cl)Cl)cc2)c1C(F)(F)F,Potency,[9],15.1 µM (active)
same,Potency,[10],6.74 µM (active)
same,Potency,[6],inactive
same,Potency,[7],inactive
same,Potency,CRL-7250,20.6 µM (active)
same,Potency,CAOV3,6.31 µM (active)
COc1ccc(Cl)cc1[C@@]1(F)C(=O)Nc2cc(C(F)(F)F)ccc21,Potency,[9],23.9 µM (active)
same,Potency,[10],6.01 µM (active)
same,max response,CRL-7250,-2.43% (inactive)
C[C@@H]1COCCN1c1cc(C2(S(C)(=N)=O)CC2)nc(-c2ccnc3[nH]ccc23)n1 (stereo partly specified),Potency,NIH3T3,4.17 µM (active)
CN(C)C(=O)c1cc2cnc(Nc3ccc(N4CCNCC4)cn3)nc2n1C1CCCC1,Potency,[1],inactive
same,Potency,[8],inactive
same,Potency,[9],inactive
same,max response,CRL-7250,3.25% (inactive)
same,Potency,SKOV3,inactive
CCN1CCN(Cc2ccc(-c3cc4c(NC(C)c5ccccc5)ncnc4[nH]3)cc2)CC1 (stereo unspecified),Potency,[9],12 µM (active)
same,Potency,[10],inactive
same,Potency,[6],inactive
same,Potency,NIH3T3,8.2 µM (active)
same,Potency,SKOV3,3.55 µM (active)
Oc1ccc(Nc2nc(-c3ccc(Cl)cc3)cs2)cc1,Potency,CAOV3,inactive
same,"activity change, negative = inhibition",[11]; HiBiT,-38.1% (inactive)
same,"activity change, negative = inhibition",[11]; Viability,7.19% (inactive)
Cc1cc(C)c(-c2csc(NC(=O)c3ccccc3)n2)c(C)c1,Potency,[7],inactive
same,Potency,NIH3T3,8.2 µM (active)
same,Potency,SKOV3,25.1 µM (active)
C=CC(=O)Nc1cc(Nc2nccc(-c3cn(C)c4ccccc34)n2)c(OC)cc1N(C)CCN(C)C,Potency,[1],11.6 µM (active)
same,Potency,[8],8.29 µM (active)
same,Potency,[9],23.9 µM (active)
same,Potency,CAOV3,35.5 µM (active)
same,Potency,PA-1,25.1 µM (active)
same,Potency,[11]; HiBiT,24.9 µM (active)
Cc1cc(N=Nc2ccc(S(=O)(=O)Nc3ccccn3)cc2)c(N)cc1O,Potency,[6],0.597 µM (active)
same,Potency,NIH3T3,8.2 µM (active)
same,Potency,PA-1,8.91 µM (active)
CN(CC(=O)N(Cc1ccc(C2CCCCC2)cc1)c1ccc(C(=O)O)cc1)S(=O)(=O)c1c(F)c(F)c(F)c(F)c1F,Potency,[12],19.7 µM (active)
same,Potency,[13],3.5 µM (active)
same,Potency,[14],7.39 µM (active)
same,Potency,[10],16.9 µM (active)
same,Potency,[7],inactive
same,Potency,NIH3T3,6.51 µM (active)
same,Potency,CAOV3,25.1 µM (active)
same,Potency,SKOV3,31.6 µM (active)
C=C1[C@@H](C)[C@H]2[C@H](Cc3c[nH]c4ccccc34)NC(=O)[C@]23C(=O)/C=C/C(=O)[C@H](O)/C(C)=C\[C@@H](C)C/C=C/[C@H]3[C@@H]1O,Potency,[1],inactive
same,Potency,[6],inactive
same,Potency,[7],inactive
same,Potency,NIH3T3,3.55 µM (active)
same,Potency,PA-1,inactive
COc1ccc(NS(=O)(=O)c2sc3ccc(Cl)cc3c2C)cc1N1CCNCC1,Potency,[9],23.9 µM (active)
same,Potency,[7],inactive
same,Potency,CAOV3,inactive
same,Potency,PA-1,inactive
same,Potency,SKOV3,inactive
CC(=O)C1=C(O)C2c3c[nH]c4cccc(c34)CC2C(C)(C)N(C)C1=O (stereo unspecified),Potency,[1],9.2 µM (active)
same,Potency,CAOV3,inactive
same,Potency,SKOV3,inactive
CC(CCC1(O)OC2CC3C4CC=C5CC(O[C@@H]6O[C@H](CO)[C@@H](O[C@@H]7O[C@H](CO)[C@@H](O)[C@H](O)[C@H]7O)[C@H](O)[C@H]6O[C@@H]6O[C@@H](C)[C@H](O)[C@@H](O)[C@H]6O)CCC5(C)C4CCC3(C)C2C1C)CO[C@@H]1O[C@H](CO)[C@@H](O)[C@H](O)[C@H]1O (stereo partly specified),"activity change, negative = cytotoxicity",CAOV3,-3.93% [at 11.6 µM] (inactive)
same,"activity change, negative = cytotoxicity",PA-1,4.42% [at 11.6 µM] (inactive)
same,"activity change, negative = cytotoxicity",SKOV3,-2.2% [at 11.6 µM] (inactive)
